Screening data: PubChem BioAssay, National Center for Advancing Translational Sciences (NCATS)
An excerpt weighted towards active compounds, which were near 19% of everything screened.
IL-1B inflam inh – qHTS for Inhibitors of Inflammasome Signaling: IL-1-beta AlphaLISA Primary Screen; 360,000 tested, 4.7% active; activity change, % at 57.5 µM; AID 743279, 2014; THP-1 LPS/ATP IL-1B secretion, AlphaLISA, 16 h; hits give low values; in the data active means activity change below about -50%; inconclusive means mostly about -30% to -49%
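THP-1 cells pretreated 1 hr with compounds (up to 57.5 uM final), then stimulated with LPS (250 ng/mL final) plus ATP (1.25 mM final); secreted IL-1B measured by AlphaLISA after 16 hr, decreased signal indicating inhibition.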
DT40 TDP1 CPT – qHTS for Inhibitors of human tyrosyl-DNA phosphodiesterase 1 (TDP1): qHTS in cells in presence of CPT; Potency, µM (top dose mostly 46.2 µM), actives largely listed as inhibitors; 420,000 tested, 12% active; chicken DT40 Tdp1-/-;hTDP1 cells + 20 nM CPT, ATP luminescence, 48 h; further: nearly all actives have a fitted effect of over 55% in size
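Cell growth measured by CellTiter-Glo luminescence after a minimum 48 h, 37 C compound exposure with 20 nM CPT in Tdp1-knockout DT40 cells stably expressing hTDP1, seeded 400/well; qHTS titration format.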
uPA generation – qHTS for Inhibitors of Cell Surface uPA Generation | cell surface uPA generation assay, qHTS | Potency, µM (series often up to 38.3 µM), usual class: inhibitors | 330,000 tested, 0.31% active; active means well fitted inhibition curve with a large enough effect; inconclusive means small, poorly fitted or top-dose-only effect; inactive means no such curve, though single readings can be large or run the other way; tested in mouse RAW 264.7 cells; further: nearly all actives have a fitted effect of over 55% in size
TDP1 cell noCPT – qHTS for Inhibitors of human tyrosyl-DNA phosphodiesterase 1 (TDP1): qHTS in cells in absence of CPT | DT40 Tdp1-/- hTDP1 cells, no CPT, ATP luminescence, 48 h | Potency, µM (titrated, usually from 46.2 µM), usual class: inhibitors | 420,000 tested, 15% active | AID 686978, 2013; further: nearly all actives have a fitted effect of over 55% in size
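Camptothecin absent (DMSO only). Human TDP1-complemented DT40 knockout cells, 400 cells/well, 37 °C for minimum 48 hr; ATP measured via CellTiter-Glo, 30 min dark incubation, luminescence.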
HT1080-NT tox – qHTS for induction of synthetic lethality in tumor cells producing 2HG: qHTS for the HT-1080-NT fibrosarcoma cell line. HT-1080-NT fibrosarcoma viability, CellTiter-Glo ATP luminescence, 48 h. Potency, µM (highest dose often 46.1 µM), most hits filed as cytotoxic. 360,000 tested, 1.6% active. AID 686970, 2013;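 further: NT is the 2HG producing partner of a matched IDH1 knockdown line; nearly all actives have a fitted effect of over 55% in size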
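Fibrosarcoma NT cells, 750 per well in 5% FBS RPMI, were exposed to compound for 48 hours. Viability: CellTiter-Glo luminescence.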
HT1080 IDH1KD tx – qHTS for induction of synthetic lethality in tumor cells producing 2HG: qHTS for the HT-1080-IDH1KD cell line. AID 686971, 2013. 360,000 tested, 2% active. Potency, µM (titrated, usually from 46.1 µM), most hits filed as cytotoxic. HT-1080 IDH1 knockdown viability, ATP luminescence, 48 h
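After a 2 h attachment period, IDH1KD HT-1080 cells took pin-transferred compound for 48 h at 37 °C; ATP-based luminescence after 10 min room-temperature reagent incubation reported viability.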
Hits are given with their value; . = inactive; ? = inconclusive; / = no result shown; ! = a repeat was not active; [ ] = dose if it differs, or a comment. Unless noted, the call rests on the fitted dose curve; in most records, active means well fitted curve in the direction sought with a large enough effect; inconclusive means small, poorly fitted or top-dose-only effect, or another doubt; inactive means no such curve, though single readings can be large; an effect the other way counts as inactive or inconclusive.

SMILES	IL-1B inflam inh	DT40 TDP1 CPT	uPA generation	TDP1 cell noCPT	HT1080-NT tox	HT1080 IDH1KD tx
CC1(C)[C@@H](O)CC[C@]2(C)[C@H]3C(=O)C=C4[C@@H]5C[C@@](C)(C(=O)O)CC[C@]5(C)CC[C@@]4(C)[C@]3(C)CC[C@@H]12	.	7.5µM!	.	2.4µM!	.	.
CC(=O)c1cccc(NC(=O)/C=C/c2ccc(S(=O)(=O)N3CCOCC3)cc2)c1	.	?	.	18µM	.	.
CCc1nnc2c(Nc3ccc(N(CC)CC)cc3C)nc3ccccc3n12	/	18µM	/	18µM	/	/
Nc1nc(NCc2ccco2)nc(N2CCCCCC2)c1[N+](=O)[O-]	.	20.6µM	.	16.4µM	?	.
O=C1CCN(c2ccccc2)N1	.	29µM	.	.	.	.
CN(C(=O)c1cccc(NC(=O)Cc2ccc(NC(=O)C3CCN(C(=O)CCc4ccccc4)CC3)cc2)c1)C1CCC1	.	13µM	.	13µM	.	.
COc1cccc(CNc2nc(NC(C)C)nc3ccsc23)c1OC	-81	18µM	/	21µM	15µM	.
COCCN1C(=O)CSCC1(C)C(=O)Nc1c(C)cccc1C (stereo not drawn)	.	.	/	.	.	.
CN(C)CCCN(Cc1ccccc1)C(=S)Nc1ccc(SC(F)F)cc1	?	18µM	?	23µM	.	.
Cc1cc(OCC(=O)Nc2cc(C(C)(C)C)on2)ccc1[N+](=O)[O-]	.	.	.	.	.	.
Cc1ccc(-c2nn(-c3ccccc3)cc2/C=N/NC(=O)c2ccncc2)o1	.	?	.	23µM	.	?
COc1cccc(NC(=O)Cn2nnc(C(=O)Nc3cc(Cl)ccc3OC)c2N)c1	.	.	.	?	?	.
Cc1nnc(SCC(=O)c2c(N)n(C)c(=O)n(C)c2=O)n1Cc1ccccc1	-53.7	.	.	.	.	.
O=C(NC1CCCC1)c1ccc2c(c1)N(Cc1ccc(F)cc1)CCS2	.	?	.	?	.	.
COc1ccccc1NC(=S)NC(=O)c1ccc(Cn2cc(Br)cn2)cc1	.	.	.	?	.	?
O=C(Cc1cccs1)NCCS(=O)(=O)N1CCN(c2ccccc2)CC1	.	.	/	?	.	.
C[C@@H]1CN([C@@H](C)CO)C(=O)c2cc(-c3cccnc3)cnc2O[C@H]1CN(C)C(=O)c1cccc(F)c1	.	.	/	.	.	.
COc1ccc(C2=NC(CO)(CO)CO2)cc1	.	.	.	.	.	.
CNc1ccc(Br)cc(C(=O)/C=C/c2cccc(OC)c2OC)c1=O	.	.	.	.	.	.
CCN(Cc1ccccc1)Cc1c(O)ccc2c(=O)c(-c3ccccc3OC)c(C(F)(F)F)oc12	/	?	/	26µM	/	/
COc1ccccc1CNc1ncnc2c1nc1n2CCCC1	/	?	/	8.2µM	/	/
COc1cccc(NC(=O)c2cc(Cl)nnc2Cl)c1	-92	0.52µM	.	8.2µM	12µM	?
FC(F)(F)c1cccc(Cn2c3[n+](c4ccc(C(F)(F)F)cc42)CCCCC3)c1	-77	?	.	23µM	.	.
CSc1ccc(Cl)c(C(=O)Nc2nccs2)c1	.	.	.	.	.	.
CCOc1ccc(NC(=O)c2ccccc2C(=O)c2ccccc2)cc1OCC	.	?	.	?	.	.
SMILES	IL-1B inflam inh	DT40 TDP1 CPT	uPA generation	TDP1 cell noCPT	HT1080-NT tox	HT1080 IDH1KD tx
Cc1ccc(Nc2nc(C)cc(C)c2C(N)=O)c(C)c1	.	?	.	6.51µM	.	.
c1cnc2c(-c3nccc4c3[nH]c3ccccc34)cccc2c1	/	.[9.04 µM]	/	.[9.04 µM]	/	/
Cc1cccc(-c2noc(CCC(=O)NCc3ccco3)n2)c1	.	?	/	.	?	.
C=C1CCN(Cc2ccccc2)S(=O)(=O)c2ccccc21	.	.	?	.	.	.
CSc1cccc(NC(=O)C2CCN(S(=O)(=O)c3ccc(F)cc3)CC2)c1	.	?	.	21µM	.	?
COc1cc(-c2nnc(SCC(=O)Nc3cccc(C#N)c3)o2)cc(OC)c1OC	/	.	/	.	/	/
Cn1c(=O)c2c(nc(Cc3ccc(N)cc3)n2C)n(C)c1=O	.	.	.	.	.	.
CCOC1=C2CN(S(=O)(=O)c3ccc(C)cc3)[C@H](c3cccc4ccccc34)C[C@H]2[C@H]2C(=O)N(c3ccccc3)C(=O)[C@H]2C1	.	.	/	.	.	.
Cn1cnc2cc(NCc3ccccc3O)ccc21	.	.	.	.	.	.
Cc1nnc(SCC(=O)Nc2cc(S(=O)(=O)N3CCCC3)ccc2Cl)n1C1CC1	.	.	.	.	.	.
CCCCC1C(=O)N(c2ccccc2)N(c2ccc(O)cc2)C1=O (stereo not drawn)	-109.0	1.03µM	?	0.581µM	?	.
Cc1ccc2nc(CN(C)C(=O)[C@H]3O[C@@H](n4ccc(N)nc4=O)[C@H](O)[C@@H]3O)[nH]c2c1	.	.	/	.	.	.
Cc1cccc(C)c1NC(=O)Nc1csc2c1CCCC2	/	.	/	.	/	/
COc1ccc([N+](=O)[O-])cc1NC(=O)c1cn(-c2ccc(C)c(C)c2)c(=O)c2ccccc12	.	.	.	.	.	.
CCCCCC(=O)N1C[C@H](n2cc(C3CC3)nn2)[C@@H](O)C[C@@H]1c1ccc(OC)cc1	.	.	/	.	.	.
Cc1ccc(Cn2c(C(CO)Nc3nc(-c4ccc(Cl)c([N+](=O)[O-])c4)cs3)nc3ccccc32)cc1 (stereo not drawn)	?	?	.	?	?	.
CCCN1CCc2c(sc3nc(SC)n(-c4ccccc4)c(=O)c23)C1	?	6.5µM	.	5.8µM	.	.
Cc1ccc(CNC(=O)c2cc(-c3ccccc3)n(Cc3cc(C)no3)n2)cc1	.	21µM	.	?	.	.
O=c1cc(O)c2sc(Nc3ccc(F)c(Cl)c3)nc2[nH]1	.	3.3µM	.	3.7µM	.	.
COc1cc(NC(=O)C2CCN(S(=O)(=O)c3c(C)noc3/C=C/c3ccccc3F)CC2)cc(OC)c1OC	/	?	/	23µM	/	/
CCc1ccc(-c2[nH]nc3nc(-c4cc(OC)ccc4OC)cc(C(=O)O)c23)cc1	/	.	/	.	/	/
Cc1cc(N2CCCC2=O)cc(C)c1S(=O)(=O)NCCOc1ccc(C(C)(C)C)cc1	-54.4	7.31µM	.	7.31µM	?	?
CC(C)Cn1c(N)c(C(=O)COC(=O)/C=C/c2ccccc2)c(=O)n(C)c1=O	.	14.6µM	.	?	.	.
CC(C)c1nc2sc3c(SCC(=O)NCc4ccco4)ncnc3c2c2c1CCC2	.	?	.	16µM	?	?
